MsrA inh: bovine MsrA inhibition; purified bovine MsrA, absorbance read-out; inhibition, % at 15.5 µM; hit rate 0.75% among 360,000; in the data active = inhibition above about 4.5%;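 also: 0% = vehicle wells with enzyme and 100% = reference inhibitor wells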
NadD inh: NadD (S. aureus) enzyme inhibition | hit rate 0.78% among 360,000 | purified NadD enzyme, colorimetric absorbance read-out | inhibition, % at 20 µM; in the data active = inhibition above about 26%
rCAG binder-1: molecules binding r(CAG) RNA repeats. inhibition, % at 3 µM. hit rate 1.3% among 370,000. AID 651821. r(CAG) RNA repeat, TO-PRO-1 dye displacement fluorescence;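 active = inhibition above the plate cutoff, the mean of all test compounds on that plate plus 3 SD, cut at about 35% in these data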;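 also: 0% = DMSO alone and 100% = 100 µM mitoxantrone as full dye displacement; higher means more dye released from RNA so lower well fluorescence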
MsrA act: activates bovine MsrA enzyme | purified bovine MsrA, absorbance read-out | activation, % at 10.6 µM | hit rate 0.3% among 360,000; in the data active = activation above about 7.5%;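 also: 0% = vehicle and 100% = reference activator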
rCAG binder conf: r(CAG) RNA repeat binding, confirmation | shares compounds with rCAG binder-1 | TO-PRO-1 dye displacement fluorescence | inhibition, % at 3 µM | hit rate 70% among 4,300;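 active = inhibition above a per-plate cutoff, the mean inhibition of sample wells plus 3 SD, cut at about 35% in these data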;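 also: loss of TO-PRO-1 fluorescence as compound displaces dye from 1x1 AA loop RNA; 0% = DMSO only wells and 100% = 100 µM mitoxantrone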
dCAG dye counter: disrupts DNA CAG TO-PRO-1 complex, flagging rCAG hits | hit rate 94% among 4,300 | AID 652068 | d(CAG) DNA oligo TO-PRO-1 dye displacement, fluorescence | shares compounds with rCAG binder-1 | inhibition, % at 3 µM;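 active = inhibition above its plate's cutoff, the mean test-well inhibition plus 3 SD, cut at about 4.8% in these data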;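 also: 0% = DNA dye mix with DMSO and 100% = 100 µM mitoxantrone; hits displace the dye from DNA and so lower well fluorescence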
DNA CAG DR: counter-screen for rCAG binders: inhibitors of DNA CAG TO-PRO-1 complex. shares compounds with rCAG binder-1. DNA CAG/GTC duplex TO-PRO-1 dye displacement fluorescence. IC50, µM. hit rate 20% among 250. AID 686960; in the data active = IC50 below about 10 µM
dCAG DNA bind: DNA CAG dye complex inhibition, late stage dose response; shares compounds with rCAG binder-1; d(CAG) DNA duplex TO-PRO-1 dye displacement, fluorescence; IC50, µM; hit rate 80% among 30; AID 720649
rCAG binder-2: binds r(CAG) RNA repeats in late stage dose response | shares compounds with rCAG binder-1 | r(CAG) RNA TO-PRO-1 dye displacement, fluorescence | hit rate 100% among 30 | IC50, µM
* hit, by the source's call; . = no result given. An excerpt weighted towards active compounds, which were near 2.7% of everything screened. Unless noted, no rule for the calls is given here.

SMILES	MsrA inh	NadD inh	rCAG binder-1	MsrA act	rCAG binder conf	dCAG dye counter	others
NS(=O)(=O)c1ccc(-c2ccc(C=C3C(=O)NC(=O)NC3=O)o2)cc1	3.8	2.3	3.4	-11.8	.	.
O=C(N/N=C/c1c(O)n(C2CCCCC2)c(=S)[nH]c1=O)c1ccccc1O	1.9	8.1	45.2*	-2.1	90.3*	66.7*
COc1ccc2c(c1)/C(=C/c1cnc[nH]1)C(=O)N2	3.1	2.7	3.2	-6.7	.	.
Cc1ccccc1N1CCN(Cc2ccc3c(c2)OCO3)CC1	0.5	-2.0	0.4	-1.8	.	.
COc1cc(/C=C2\C(=O)NC(=O)N(c3ccccc3)C2=O)cc(OC)c1OC	-1.1	4.6	1.9	1.1	.	.
Cc1ccccc1-n1c(C)nc2ccsc2c1=O	-1.8	-16.2	-0.5	-8.4	.	.
O=C(N/N=C/c1c(O)n(Cc2ccco2)c(=O)[nH]c1=O)c1ccccc1O	2.6	-2.8	57.8*	-2.2	66.0*	26.5*
O=c1cccc2n1CC1CC2CN(c2nc(N3CCCCC3)nc(N3CCCCC3)n2)C1 (stereo not given)	1.5	1.5	-4.4	-2.0	.	.
O=C1NC(=S)N(c2ccccc2F)C(=O)/C1=C\c1cccs1	0.3	14.2	13.7	-2.8	.	.
COc1ccc(C(SCC(NC(=O)OCc2ccccc2)C(=O)O)c2ccc(OC)cc2)cc1 (stereo not given)	0.5	0.8	52.9*	-11.0	52.5*	14.2*
CCOC(=O)c1c(-n2c(C)cc(C=C3C(=O)NC(=O)NC3=O)c2C)sc2c1CCCC2	0.6	17.4	3.1	-2.5	.	.
CCOc1ccc(N2C(=O)/C(=C\c3cccs3)C(=O)NC2=S)cc1	1.4	.	38.8*	.	8.8	7.3*
CCc1ccccc1N1C(=O)/C(=C/c2ccc(N3CCN(C)CC3)o2)C(=O)NC1=S	-0.4	9.8	49.8*	-3.2	48.4*	24.1*
CN1C(=O)C(C)(C2=CCCCC2)C(=O)NC1=S (stereo not given)	-0.2	0.1	3.2	-2.9	.	.
COc1ccc(N2C(=O)NC(=O)/C(=C\c3ccccc3[N+](=O)[O-])C2=O)cc1	-0.4	3.5	6.9	1.8	.	.
CC(C)c1ccc(-n2c(O)c(/C=N/NC(=O)c3ccccc3O)c(=O)[nH]c2=S)cc1	2.9	7.4	81.5*	-3.1	78.1*	42.5*
CC(C)n1c(=O)c(C=Nc2ccc(S(N)(=O)=O)cc2)c(O)n(Cc2ccco2)c1=O	2.3	4.0	34.6*	-12.9	19.7	9.8*
Cc1ccc(C(O)P(=O)(Oc2ccccc2)Oc2ccccc2)cc1 (stereo not given)	-0.5	0.2	-6.5	0.6	.	.
CCN(CC)CC(O)c1ccc(C2CCCC2)cc1 (stereo not given)	1.0	-1.3	1.0	-1.3	.	.
CCOP(=O)(OCC)c1cccc(O)c1	-0.9	-0.4	-0.1	-3.7	.	.
O=C1NC(=O)N(c2ccccc2)C(=O)/C1=C\c1ccc([N+](=O)[O-])s1	0.4	.	43.2*	.	45.3*	18.1*
Cc1cc(C)cc(N2C(=O)NC(=O)/C(=C\C=C\c3ccco3)C2=O)c1	-1.2	5.9	39.2*	3.0	14.8	7.7*
CCc1ccc(N2C(=O)NC(=O)/C(=C\C=C\c3ccco3)C2=O)cc1	0.8	7.2	45.2*	-2.4	18.5	9.3*
COc1ccc(OC)c(N2C(=O)NC(=O)/C(=C\c3ccc([N+](=O)[O-])s3)C2=O)c1	0.9	14.3	92.1*	-0.5	73.7*	33.9*
CCCCC(=O)N/N=C/c1c(O)n(-c2cccc3ccccc23)c(=O)[nH]c1=O	1.1	-4.9	5.9	-1.3	.	.
CC1C2Cc3ccc(O)cc3C1(C)CCN2CC1CC1 (stereo not given)	-0.8	.	3.1	.	.	.
CC/C(=N\NC(=O)c1ccccc1O)c1c(O)n(C2CCCCC2)c(=O)[nH]c1=O	2.3	4.7	59.2*	-2.3	72.0*	29.4*	DNA CAG DR=2.81*;dCAG DNA bind=2.38*;rCAG binder-2=0.993*
CCC/C=N/O	0.6	4.1	0.0	-5.4	.	.
